Laboratory results taken from paper PMC4336329 (PLoS ONE, 2015).
The campaign covered roughly 310,000 compounds. About 2,200 (0.71%) showed an effect of 50% or more. The effect is printed as a negative number. This excerpt belongs to a sample that is enriched for strong results.

molecular target: human ether-à-go-go-related gene (hERG) potassium channel (human, UniProt Q12809); test: primary screen, population patch clamp on CHO cells stably expressing hERG; higher = less effect of the substance
Sequence (Q12809 whole entry, looked up): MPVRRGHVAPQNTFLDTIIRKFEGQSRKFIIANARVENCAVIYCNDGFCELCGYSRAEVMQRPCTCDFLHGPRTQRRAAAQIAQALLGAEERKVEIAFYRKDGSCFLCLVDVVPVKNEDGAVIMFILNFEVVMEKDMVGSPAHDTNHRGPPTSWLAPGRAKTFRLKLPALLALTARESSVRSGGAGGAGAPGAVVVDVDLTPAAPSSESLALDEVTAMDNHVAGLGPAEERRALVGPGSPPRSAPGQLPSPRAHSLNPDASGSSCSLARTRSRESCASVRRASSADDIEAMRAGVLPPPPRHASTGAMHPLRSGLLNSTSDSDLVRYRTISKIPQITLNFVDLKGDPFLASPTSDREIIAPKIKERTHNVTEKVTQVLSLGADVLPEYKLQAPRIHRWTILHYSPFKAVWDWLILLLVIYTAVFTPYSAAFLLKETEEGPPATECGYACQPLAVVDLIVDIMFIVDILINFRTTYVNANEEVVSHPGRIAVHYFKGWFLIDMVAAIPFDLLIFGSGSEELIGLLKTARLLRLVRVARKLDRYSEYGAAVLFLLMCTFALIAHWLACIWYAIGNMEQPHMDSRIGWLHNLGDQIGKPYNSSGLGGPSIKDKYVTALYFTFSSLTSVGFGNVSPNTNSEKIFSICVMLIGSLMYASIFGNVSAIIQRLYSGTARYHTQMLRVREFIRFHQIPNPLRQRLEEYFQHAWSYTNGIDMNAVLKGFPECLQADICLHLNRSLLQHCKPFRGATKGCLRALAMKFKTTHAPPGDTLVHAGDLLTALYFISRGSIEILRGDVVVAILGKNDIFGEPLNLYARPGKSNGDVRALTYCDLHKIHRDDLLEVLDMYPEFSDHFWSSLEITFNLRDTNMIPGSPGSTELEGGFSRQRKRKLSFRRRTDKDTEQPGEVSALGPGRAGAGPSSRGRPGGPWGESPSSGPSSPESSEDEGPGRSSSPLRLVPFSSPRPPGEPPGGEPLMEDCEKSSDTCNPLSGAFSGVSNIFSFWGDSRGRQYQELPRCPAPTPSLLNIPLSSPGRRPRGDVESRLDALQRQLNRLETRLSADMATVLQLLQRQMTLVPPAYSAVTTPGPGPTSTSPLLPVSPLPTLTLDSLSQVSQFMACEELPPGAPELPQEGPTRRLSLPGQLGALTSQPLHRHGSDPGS

First: COc1ccc(C2C(C(=O)Nc3cccnc3)=C(C)Nc3nc(-c4cccs4)nn32)cc1 (stereo not drawn)
Second: COc1cccc(-c2nc3n(n2)C(c2cccs2)C(C(=O)Nc2cccnc2)=C(C)N3)c1 (stereo not drawn)
The “hERG current change (%, negative = inhibition) at 1uM” value of the first is higher: -2.21% for the first, -51.2% for the second.

Going from `COc1ccccc1-c1nc2n(n1)C(c1cccs1)C(C(=O)Nc1cccnc1)=C(C)N2` (stereo not drawn) to `COc1ccccc1C(=O)Nc1ccccc1N1CCN(C(=O)c2ccc(Cl)cc2)CC1`, the “hERG current change (%, negative = inhibition) at 1uM” value falls from 0.0177% to -85.2%.

First: CC(=O)OC(C(=O)NC1CCCCC1)c1ccccc1 (stereo not drawn)
Second: CC1CCCCN1C(=O)C(Cc1ccccc1)N1C(=O)C2CCCCC2C1=O (stereo not drawn)
The “hERG current change (%, negative = inhibition) at 1uM” value of the first is lower: 9.71% for the first, 10.7% for the second.

Going from `CCCN(C(=O)c1ccc(N(C)S(=O)(=O)c2ccc(C)cc2)cc1)C1CCS(=O)(=O)C1` (stereo not drawn) to `Cc1ccc2oc(C(=O)Nc3ccc(S(=O)(=O)Nc4onc(C)c4C)cc3)cc(=O)c2c1`, the “hERG current change (%, negative = inhibition) at 1uM” value rises from 14.8% to 15.4%.

First: CCN(CC)CCCNC(=O)CNC(=O)c1nn(-c2ccc(OC)cc2)c(=O)c2ccccc12
Second: CCN(CC)CCCNC(=O)c1nn(-c2cccc(OC)c2)c(=O)c2ccccc12
The “hERG current change (%, negative = inhibition) at 1uM” value of the first is higher: 17.5% for the first, -66.9% for the second.

Compared with `CCN(CC)CCCNC(=O)c1nn(-c2ccc(OC)cc2OC)c(=O)c2ccccc12`, `COC(=O)CN1C(=O)Nc2ccc(Cl)cc2C1c1ccccc1` (stereo not drawn) is higher in “hERG current change (%, negative = inhibition) at 1uM” value: 8.97% for the first, 22.6% for the second.

Going from `CC(=O)NS(=O)(=O)c1ccc(NC(=O)C(Sc2ccccc2)c2ccccc2)cc1` (stereo not drawn) to `CC(=O)Nc1ccc(S(=O)(=O)Nc2ccc(S(=O)(=O)Nc3ncccn3)cc2)cc1`, the “hERG current change (%, negative = inhibition) at 1uM” value rises from 7.09% to 8.81%.

First: Cn1c(=O)c(C(=O)CN2CCCCC2)c(N)n(Cc2ccccc2)c1=O
Second: CCOC(=O)C1CCN(c2c(N3CCN(Cc4ccccc4)CC3)c(=O)c2=O)CC1
The “hERG current change (%, negative = inhibition) at 1uM” value of the first is higher: 6.17% for the first, -66.6% for the second.

First: Cc1coc2cc3oc(=O)c(CCC(=O)N4C[C@H]5C[C@@H](C4)c4cccc(=O)n4C5)c(C)c3cc12
Second: Cc1coc2cc3oc(=O)c(CC(=O)N4C[C@H]5C[C@@H](C4)c4cccc(=O)n4C5)c(C)c3cc12
The “hERG current change (%, negative = inhibition) at 1uM” value of the first is lower: -16.8% for the first, 4% for the second.

Compared with `Cc1c(CC(=O)N2C[C@H]3C[C@@H](C2)c2cccc(=O)n2C3)c(=O)oc2cc3occ(C(C)(C)C)c3cc12`, `Cc1noc(C)c1COC(=O)c1cccc(S(=O)(=O)N2c3ccccc3CC2C)c1` (stereo not drawn) is higher in “hERG current change (%, negative = inhibition) at 1uM” value: -56.8% for the first, 10.5% for the second.

Compared with `O=C(N/N=C/c1c(O)ccc2ccccc12)c1cccc(C(F)(F)F)c1`, `COc1ccc(Br)cc1C(=O)Nc1ccccc1N1CCN(C(=O)c2ccccc2)CC1` is lower in “hERG current change (%, negative = inhibition) at 1uM” value: 13.9% for the first, 7.55% for the second.

Going from `CCOC(=O)c1c(NC(=S)Nc2ccc(F)cc2)sc2c1CCC2` to `COc1ccc(Cl)cc1C(=O)NC(=S)Nc1ccccc1N1CCOCC1`, the “hERG current change (%, negative = inhibition) at 1uM” value rises from -21.8% to 9.75%.

Compared with `O=C(Nc1ccccc1N1CCN(C(=O)c2ccccc2)CC1)c1ccccc1Cl`, `CC(=O)N1CCN(c2ccccc2NC(=O)c2cc(Br)ccc2Cl)CC1` is higher in “hERG current change (%, negative = inhibition) at 1uM” value: -29.8% for the first, -27% for the second.

Compared with `CN1CCN(c2ccccc2NC(=O)c2cc(Br)ccc2Cl)CC1`, `CS(=O)(=O)N1CCN(c2ccccc2NC(=O)c2cc(Br)ccc2Cl)CC1` is higher in “hERG current change (%, negative = inhibition) at 1uM” value: -53.1% for the first, -1.64% for the second.

Going from `COc1ccc(Cl)cc1C(=O)Nc1ccccc1N1CCN(C)CC1` to `COc1ccc(Cl)cc1C(=O)Nc1ccccc1N1CCN(C(=O)C(C)C)CC1`, the “hERG current change (%, negative = inhibition) at 1uM” value rises from -70.4% to -19.6%.

Compared with `CC(=O)c1nc2ccccc2n1Cc1ccccc1`, `CCOC(=O)C1CCN(Cc2ccc(-c3ccccc3)cc2)CC1` is lower in “hERG current change (%, negative = inhibition) at 1uM” value: 9.31% for the first, 8.54% for the second.

Compared with `CCCCn1c(N)c(N(CCC(C)C)C(=O)C2=COCCO2)c(=O)[nH]c1=O`, `CCOC(=O)C1CCN(c2c(NCCCN3CCN(Cc4ccccc4)CC3)c(=O)c2=O)CC1` is higher in “hERG current change (%, negative = inhibition) at 1uM” value: 5.25% for the first, 14.3% for the second.

First: Cc1cc(C)nc(N2CCC(CNC(=O)CCc3ccccc3)CC2)n1
Second: O=C(NCc1ccncc1)c1cc(S(=O)(=O)N2CCOCC2)c(Cl)cc1Cl
The “hERG current change (%, negative = inhibition) at 1uM” value of the first is higher: 20.4% for the first, 12.6% for the second.

Going from `O=C(NCc1cccs1)c1cc(S(=O)(=O)N2CCOCC2)c(Cl)cc1Cl` to `O=C(NCC(c1cccs1)N1CCOCC1)c1cc(S(=O)(=O)N2CCOCC2)c(Cl)cc1Cl` (stereo not drawn), the “hERG current change (%, negative = inhibition) at 1uM” value rises from -78.4% to 6.08%.

First: CCOC(=O)C1CCCN(c2c(N3CCN(C)CC3)c(=O)c2=O)C1 (stereo not drawn)
Second: CCOC(=O)C1CCCN(c2c(N3CCN(c4cccc(Cl)c4)CC3)c(=O)c2=O)C1 (stereo not drawn)
The “hERG current change (%, negative = inhibition) at 1uM” value of the first is higher: 10.2% for the first, -54.1% for the second.

First: CCOC(=O)C1CCN(c2c(N3CCCC(C(=O)OCC)C3)c(=O)c2=O)CC1 (stereo not drawn)
Second: CCOc1ccc(S(=O)(=O)N/N=C(\C)c2ccc(Cl)c(Cl)c2Cl)cc1
The “hERG current change (%, negative = inhibition) at 1uM” value of the first is lower: 8.36% for the first, 12.1% for the second.
